Our source for the Potency, activation and activity change, negative = inhibition values is PubChem BioAssay (NCATS).

In assay [1] the target is Rap guanine nucleotide exchange factor 3 (Homo sapiens) (UniProt O95398). The experiment in a line: Confirmatory qHTS for antagonist of cAMP-regulated guanine nucleotide exchange factor 3 (EPAC1) (AID 1645880). Note: nearly all actives have a fitted effect of over 55% in size. Note: potency is the fitted concentration of half-maximal effect. A digest of the protocol:
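Released BODIPY-GDP fluoresces less than Rap1-bound BODIPY-GDP; the signal is followed at 480/540 nm at 5-min intervals over 30 min, after 5 min at room temperature. Reactions contain 100 nM EPAC1, 250 nM RAP1B-BODIPY-GDP and 50 uM GDP; results are normalized to ATA and DMSO.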

For assay [2] the target is unchanged. The experiment in a line: Confirmatory qHTS for agonist of cAMP-regulated guanine nucleotide exchange factor 3 (EPAC1) (AID 1645881).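 For activation: EPAC1 catalysed release of BODIPY-GDP from Rap1B seen as fluorescence loss; 100% = effect of cAMP agonist control.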 Note: nearly all actives have a fitted effect of over 75% in size. Note: potency is the fitted concentration of half-maximal effect.
Assay [3] deals with Rap guanine nucleotide exchange factor 4 (Homo sapiens) (UniProt Q8WZA2). The experiment in a line: Confirmatory qHTS for agonist of cAMP-regulated guanine nucleotide exchange factor 4 (EPAC2) (AID 1645884).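 Note: nucleotide exchange releases bodipy-GDP from Rap1 and this lowers its fluorescence; % is set by controls: 0 for no effect and ±100 for the full control effect; nearly all actives have a fitted effect of over 65% in size.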
Assay [4] shares this target. The experiment in a line: Confirmatory qHTS for antagonist of cAMP-regulated guanine nucleotide exchange factor 4 (EPAC2) (AID 1645885). For activity change, negative = inhibition: % is set by controls: 0 for no effect and ±100 for the full control effect. Note: nearly all actives have a fitted effect of over 25% in size. Note: potency is the fitted concentration of half-maximal effect.
In assay [5] the target is Rap guanine nucleotide exchange factor 3 (Homo sapiens) (UniProt O95398). The experiment in a line: Counterscreen qHTS for antagonist of cAMP-regulated guanine nucleotide exchange factor 3 (EPAC1) (AID 1645888). Note: % of control where 0% means no effect. The method, boiled down: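 Measured: fluorescence of BODIPY-GDP bound to Rap1B, which falls as exchange proceeds. Conditions include 50 uM competing GDP, 5 and 30 min reads, and a later cAMP challenge for antagonist detection.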

Results filed as inconclusive are left out. Values without a mark were called inactive. Active and inactive are the calls of the source. Calls come from the whole dose curve; as a rule, active = well fitted curve in the direction sought with a large enough effect; inconclusive = small, poorly fitted or top-dose-only effect, or another doubt; inactive = no such curve, though single readings can be large; an effect the other way counts as inactive or inconclusive.

Sequence of Rap guanine nucleotide exchange factor 4 (Homo sapiens) (Q8WZA2 whole entry, looked up): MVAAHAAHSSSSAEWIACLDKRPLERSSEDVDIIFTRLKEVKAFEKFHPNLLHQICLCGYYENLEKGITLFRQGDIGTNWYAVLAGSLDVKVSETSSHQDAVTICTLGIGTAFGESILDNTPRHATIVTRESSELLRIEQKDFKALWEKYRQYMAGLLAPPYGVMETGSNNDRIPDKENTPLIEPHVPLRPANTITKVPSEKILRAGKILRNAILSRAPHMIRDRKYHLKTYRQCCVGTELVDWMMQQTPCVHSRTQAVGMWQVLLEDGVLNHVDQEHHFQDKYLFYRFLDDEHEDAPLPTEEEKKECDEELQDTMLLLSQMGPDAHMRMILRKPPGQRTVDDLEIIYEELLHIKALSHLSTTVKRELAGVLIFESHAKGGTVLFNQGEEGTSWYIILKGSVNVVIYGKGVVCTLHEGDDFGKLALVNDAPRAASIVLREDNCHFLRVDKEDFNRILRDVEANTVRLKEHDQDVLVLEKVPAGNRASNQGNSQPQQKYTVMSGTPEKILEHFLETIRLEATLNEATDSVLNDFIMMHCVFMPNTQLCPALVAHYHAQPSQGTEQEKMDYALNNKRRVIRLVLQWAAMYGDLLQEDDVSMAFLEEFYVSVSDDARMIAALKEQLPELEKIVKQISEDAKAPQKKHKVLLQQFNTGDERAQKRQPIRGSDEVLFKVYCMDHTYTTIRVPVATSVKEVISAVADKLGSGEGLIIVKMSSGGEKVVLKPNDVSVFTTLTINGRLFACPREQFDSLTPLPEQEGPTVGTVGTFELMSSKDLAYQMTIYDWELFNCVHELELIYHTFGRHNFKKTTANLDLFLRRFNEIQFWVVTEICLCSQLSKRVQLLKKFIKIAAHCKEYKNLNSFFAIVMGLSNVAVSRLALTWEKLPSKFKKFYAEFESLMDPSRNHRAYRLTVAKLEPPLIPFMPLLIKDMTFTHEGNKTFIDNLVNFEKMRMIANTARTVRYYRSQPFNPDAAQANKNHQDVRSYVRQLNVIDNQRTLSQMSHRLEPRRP
Sequence of Rap guanine nucleotide exchange factor 3 (Homo sapiens) (O95398 whole entry, looked up): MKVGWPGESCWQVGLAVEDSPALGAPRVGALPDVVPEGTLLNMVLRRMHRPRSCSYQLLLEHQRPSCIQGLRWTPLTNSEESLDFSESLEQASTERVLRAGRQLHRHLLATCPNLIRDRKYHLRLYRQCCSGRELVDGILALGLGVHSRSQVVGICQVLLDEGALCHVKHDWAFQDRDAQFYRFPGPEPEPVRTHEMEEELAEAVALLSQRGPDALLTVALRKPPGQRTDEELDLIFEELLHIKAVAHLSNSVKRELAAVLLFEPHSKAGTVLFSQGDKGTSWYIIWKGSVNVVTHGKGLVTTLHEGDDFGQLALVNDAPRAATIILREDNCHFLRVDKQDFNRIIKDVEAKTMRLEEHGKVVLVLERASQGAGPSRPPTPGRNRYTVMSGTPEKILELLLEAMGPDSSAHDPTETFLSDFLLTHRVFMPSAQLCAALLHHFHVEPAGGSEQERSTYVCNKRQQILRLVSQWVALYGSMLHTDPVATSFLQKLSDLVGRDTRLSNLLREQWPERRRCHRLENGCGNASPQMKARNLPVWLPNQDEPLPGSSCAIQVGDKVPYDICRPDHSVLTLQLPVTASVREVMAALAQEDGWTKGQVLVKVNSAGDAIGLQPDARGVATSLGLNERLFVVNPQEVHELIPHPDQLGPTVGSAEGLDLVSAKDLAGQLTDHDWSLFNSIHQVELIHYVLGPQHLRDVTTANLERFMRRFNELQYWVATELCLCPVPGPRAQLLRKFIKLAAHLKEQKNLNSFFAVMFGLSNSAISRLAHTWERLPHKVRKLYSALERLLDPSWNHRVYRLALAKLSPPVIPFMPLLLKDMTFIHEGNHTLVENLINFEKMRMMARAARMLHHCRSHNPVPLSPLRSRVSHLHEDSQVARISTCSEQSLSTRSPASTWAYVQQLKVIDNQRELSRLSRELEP

Turning to `CC1CN(S(=O)(=O)c2cccc(C(=O)Nc3ccccc3N3CCOCC3)c2)CC(C)O1` (stereo not given), the Potency entry in assay [1], in assay [2] and in assay [4] was “inactive” each time. Moreover, the activation in assay [3] was 3.24% [at 17.1 µM, percent relative to cAMP agonist control]. For the same compound, the activity change, negative = inhibition in assay [5] was -5.5% [at 30.8 µM].

As to `CC1CC1c1ccc(/C=C(\C#N)C(=O)Nc2ccccc2Cl)o1` (stereo not given), the Potency result in assay [1], in assay [2] and in assay [4] was “inactive” each time. The activation in assay [3] was 3.85% [at 17.1 µM, percent relative to cAMP agonist control]. In addition, in assay [5], the activity change, negative = inhibition is -9.3% [at 30.8 µM].

Take `CCOc1c(S(=O)(=O)N2CCCC2)ccc(Cl)c1Cl`: the Potency entry in assay [1], in assay [2], in assay [3], in assay [4] and in assay [5] was “inactive” each time.

With `COCCCn1c(=N)c(C(=O)NCc2cccnc2)cc2c(=O)n3cc(C)ccc3nc21`, the Potency entry in assay [1], in assay [2], in assay [3], in assay [4] and in assay [5] was “inactive” throughout.

As for `COc1ccc(C=NNc2ccc(S(=O)(=O)Nc3ccccc3C(=O)O)cc2[N+](=O)[O-])c(OC)c1`, the Potency in assay [1] was 15.1 µM (active). The Potency result in assay [2], in assay [3], in assay [4] and in assay [5] was “inactive” each time.

For `Cc1ccccc1CNC(=O)CCC(=O)N1CCSc2ccccc21`, the Potency entry in assay [1], in assay [2], in assay [3], in assay [4] and in assay [5] was “inactive” throughout.

On to `CCc1cccc2c(C(=O)COC(=O)c3nccnc3N)c[nH]c12`, for which the Potency entry in assay [1], in assay [2], in assay [3], in assay [4] and in assay [5] was “inactive” throughout.

For the compound `COc1ccc(-n2nnnc2SCC(=O)c2ccc(O)c(O)c2)cc1`, the Potency in assay [1] is 9.53 µM (active). Also, the Potency result in assay [2], in assay [3], in assay [4] and in assay [5] was “inactive” throughout.

On to `O=c1c(Cl)c(Cl)cnn1Cc1nnc(-c2ccccc2Br)o1`, for which, in assay [1], the Potency is 42.6 µM (active). The Potency result in assay [2], in assay [3], in assay [4] and in assay [5] was “inactive” throughout.

Consider `O=C(Nc1ccccc1C(F)(F)F)N1CCC(CN2CCc3ccccc3C2)CC1`, for which the Potency entry in assay [1], in assay [2], in assay [3], in assay [4] and in assay [5] was “inactive” throughout.

Turning to `Clc1ccccc1Cn1c(-c2cccs2)nc2ccccc21`, the Potency entry in assay [1], in assay [2], in assay [3], in assay [4] and in assay [5] was “inactive” each time.

In the case of `CC1(C(=O)NS(=O)(=O)c2ccc(F)cc2F)CCN1C(=O)C1(c2ccc(Cl)cc2)CCC1` (stereo not given), the Potency in assay [1] was 9.53 µM (active). Moreover, the Potency entry in assay [2], in assay [3], in assay [4] and in assay [5] was “inactive” each time.

In the case of `CCc1nc2ccc(C(=O)N(C)Cc3ccccc3)cn2c1N(CC)Cc1cccc(Br)c1`, the Potency entry in assay [1], in assay [2] and in assay [4] was “inactive” throughout. Also, in assay [3], the activation is 3.66% [at 17.1 µM, percent relative to cAMP agonist control]. In addition, the activity change, negative = inhibition in assay [5] is -21% [at 30.8 µM].

On to `C/C(=N\N1C(=O)c2ccccc2NC1c1ccco1)c1ccccc1O` (stereo not given), for which the Potency in assay [1] was 75.7 µM (active). Moreover, the Potency entry in assay [2], in assay [3], in assay [4] and in assay [5] was “inactive” each time.

As for `CCOc1ccc(NC(=O)CN(C)C(=O)c2ccccc2SCc2c(C)noc2C)cc1OCC`, the Potency result in assay [1], in assay [2] and in assay [4] was “inactive” throughout. For the same compound, in assay [3], the activation is 1.53% [at 17.1 µM, percent relative to cAMP agonist control]. Moreover, the activity change, negative = inhibition in assay [5] is -10.4% [at 30.8 µM].

As to `Cn1cc(C(c2ccccc2)c2ccc(Cl)s2)c2ccccc21` (stereo not given), the Potency entry in assay [1], in assay [2], in assay [3], in assay [4] and in assay [5] was “inactive” in each case.

As to `CCc1nc2c(OCc3ccc(Cl)cc3)cccn2c1N(C)C(=O)c1ccccc1F`, the Potency result in assay [1], in assay [2] and in assay [4] was “inactive” in each case. Also, the activation in assay [3] was 3.03% [at 17.1 µM, percent relative to cAMP agonist control]. Besides, the activity change, negative = inhibition in assay [5] was -10.9% [at 30.8 µM].

As for `CCc1ccc(S(=O)(=O)/N=C2\C=C(NS(=O)(=O)c3ccccc3)C(=O)c3ccccc32)cc1`, the Potency in assay [1] was 19 µM (active). Besides, the Potency entry in assay [2], in assay [3], in assay [4] and in assay [5] was “inactive” throughout.

Turning to `CCCNC(=O)c1ccc2c(=O)c(O)c(-c3ccsc3)[nH]c2c1`, the Potency result in assay [1], in assay [2] and in assay [4] was “inactive” throughout. In addition, the activation in assay [3] was -5.87% [at 17.1 µM, percent relative to cAMP agonist control]. The activity change, negative = inhibition in assay [5] was -0.0367% [at 30.8 µM].

Take `CN1CCS/C1=C/C=C1\SC(=S)N(CC(=O)O)C1=O`: the Potency entry in assay [1] and in assay [4] was “inactive” in each case. Besides, the Potency in assay [2] was 50.1 µM (active). Moreover, the activation in assay [3] is 15.2% [at 17.1 µM, percent relative to cAMP agonist control]. Also, in assay [5], the activity change, negative = inhibition is 62.8% [at 30.8 µM].

Take `CC(=O)C(Sc1nnnn1-c1ccc(O)cc1)c1ccccc1` (stereo not given): the Potency result in assay [1], in assay [2], in assay [3], in assay [4] and in assay [5] was “inactive” throughout.

On to `c1ccc(-n2nnnc2-n2ccnc2)cc1`, for which the Potency entry in assay [1], in assay [2], in assay [3], in assay [4] and in assay [5] was “inactive” each time.

Consider `CC(=C\c1ccccc1)/C=C1/SC(=S)N(CCCC(=O)O)C1=O`, for which the Potency in assay [1] is 84.9 µM (active). In addition, the Potency entry in assay [2], in assay [3], in assay [4] and in assay [5] was “inactive” each time.

Regarding `CCC(=O)N1N=C(c2cccs2)CC1c1ccc(OC)cc1` (stereo not given), the Potency result in assay [1], in assay [2], in assay [3], in assay [4] and in assay [5] was “inactive” in each case.

For `CC(/C=C1\SC(=S)N(NS(=O)(=O)c2ccc(C)cc2)C1=O)=C\c1ccccc1`, the Potency in assay [1] was 26.9 µM (active); in assay [4], 47.8 µM (active). Besides, the Potency result in assay [2], in assay [3] and in assay [5] was “inactive” in each case.
